# This is part of a sample that, as a whole, favours compounds with a hit. Of some 83,000 tested, about 20% had one in any assay.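 Plates (96-well) were seeded with cells, treated with compound at one concentration, and incubated for 48 hours before percent growth was determined.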 Unmarked numbers belong to inactive results. Activity calls are given as the source filed them.
# System: EKVX NSCLC
# Experiment: NCI-60 one-dose screen, 48 h (100 = growth as untreated, 0 = no growth, -100 = all killed)
# Settings: 10 µM unless noted
# Protocol: Growth inhibition of the EKVX human Non-Small Cell Lung tumor cell line is measured as a screen for anti-cancer activity. Cells are grown in 96 well plates and exposed to the test compound for 48 hours. Compounds are tested at a single concentration, which is 10^-5 M for most compounds. The reported endpoint is percent growth (GI% or GIPRCNT), where numbers from 0 - 100% represent growth inhibition, and numbers from -100% - 0 represent cell death. For example, a value of 40 represents 60% growth inhibition. A value of 0 means no net growth occurred over the course of the experiment. A value of -40 indicates 40% of cells at the beginning of the experiment died by the end of the experiment. A value of -100 means all cells are dead at the end of the experiment.
# NCI-60 Human Tumor Cell Lines Screen was performed using the standard one-dose NCI protocol, which is described in more detail at https://dtp.cancer.gov/discovery_development/nci-60/default.htm.
# Compounds with GIPRCNT values below 10 were considered active. Activity score was based on GIPRCNT using the following formula: […]
# Score is 0 for GIPRCNT values of 100 or above, 50 for GIPRCNT values of 0, and 100 for GIPRCNT values of -100.
row,Structure (SMILES),growth
1,N#Cc1ccc(-c2ccc(COc3ccc(CC4SC(=O)NC4=O)cc3)cc2)cc1 (stereo not given),48%
2,O=S(=O)(NCCNc1nccc(-c2c(-c3cccc(F)c3)nc3occn23)n1)c1ccc(C(F)(F)F)cc1,84.2%
3,C#C[C@]1(O)CC[C@H]2[C@@H]3CC=C4c5nc(Nc6ncccn6)sc5CC[C@]4(C)[C@H]3CC[C@@]21C,43.6%
4,CC1=CCc2ccccc21,110%
5,CC1(C)C(=O)/C(=C\c2ccco2)C[C@]2(C)[C@H]3CC=C4[C@@H]5C[C@](C)(C(=O)O)CC[C@]5(C)CC[C@@]4(C)[C@]3(C)CC[C@@H]12,-71.4% [100 µM] (active)
6,CCN=Cc1c(O)c(O)c(C(C)C)c2cc(C)c(-c3c(C)cc4c(C(C)C)c(O)c(O)c(C=NCC)c4c3O)c(O)c12,30.5%
7,CCCCCCCCN(CCCCCCCC)CC(O)c1ccc(Cl)c(C)c1Cl (stereo not given),99.4%
8,Cc1ccc(Oc2c(/C=N/NC(=O)Cn3c(=O)sc4ccccc43)c(C)nn2-c2ccccc2)cc1,38%
9,Nc1ccc(Cl)c([N+](=O)[O-])c1,92%
10,O=C1COCCN1c1ccc(NCc2cn(Cc3ccccc3)c3ccccc23)cc1,94.4%
11,C#CCOc1ccc(C2=NN(CC3CC3)C3N=C(Cl)c4ncn(CC5CC5)c4N23)cc1OCC#C (stereo not given),80.1%
12,CC(C)C1=NOC(=O)C1=Cc1cn(-c2ccco2)nc1-c1ccccc1,99.6%
13,O=[N+]([O-])c1cc([N+](=O)[O-])c(NN=C(c2ccc(O)cc2)c2ccc(O)cc2)cc1Cl,38.8%
14,c1ccc(-c2n[nH]c(-c3ccccn3)n2)nc1,98.5%
15,C1=C[C@H]2O[C@@H]1c1ccc3[nH]ccc3c12,105%
16,CC(C)(C)OC(=O)N1C=C/C(=C\Cn2cc(-c3ccccc3)nn2)CC1,79.8%
17,Nc1nc(Cl)c2ncn(Cc3cc4c(cc3I)OCO4)c2n1,95.8%
18,Cn1c(=O)c(C#N)c(-c2ccco2)n2c(S(=O)(=O)Cc3ccccc3)nnc12,99.7%
19,CCCCCN(CCCCC)CCCCCCCCN1CCCc2ccccc21,76.7%
20,Cn1cc(-c2nnc(-c3cn(C)c4ncc(Br)cc34)s2)c2cc(Br)ccc21,69.2%

row,Structure (SMILES),growth
1,C=C(C)[C@@H]1CC[C@]2(C(N)=O)CC[C@]3(C)[C@H](CC[C@@H]4[C@@]5(C)C/C(=C/c6cccnc6)C(=O)C(C)(C)[C@@H]5CC[C@]43C)[C@@H]12,21.2% [100 µM]
2,Cc1cccc(C[C@H](NC(=O)Nc2ccc(C)cc2F)C(=O)N[C@@H]2C(=O)N3C[C@H](O)C[C@H]3C(=O)N3CCN(C)C[C@H]3C(=O)N[C@@H](C)C(=O)N3C[C@H](C)C[C@H]3C(=O)O[C@H]2C)c1,69.6%
3,O=C1NC(=O)C(Cc2ccccc2)(Cc2ccccc2)N1,101%
4,CC1(C)CC[C@]23CC[C@]4(C)[C@H](CC[C@@H]5[C@@]6(C)C/C(=C/c7cccnc7)C(=O)C(C)(C)[C@@H]6CC[C@]54C)[C@H]2[C@H]1OC3=O,74.7% [100 µM]
5,O=C(CSc1nccc(Nc2ccc(S(=O)(=O)Nc3ccccn3)cc2)n1)c1ccc(Cl)cc1,101%
6,COc1cc2c(c(OC)c1)C1c3cc(OC)ccc3NC(=O)N1CC2 (stereo not given),91.9%
7,Cc1ncc(C(=O)Nc2ccc(CN3CCN(C)CC3)c(C(F)(F)F)c2)cc1C#Cc1c(N)ncc2ccc(C#N)cc12,57.5%
8,O=C(NCCCNC(=O)OCc1ccc2cccc(O)c2n1)OCc1ccc2cccc(O)c2n1,79.9%
9,CN(C)c1ccc(N=Nc2ccc3ccccc3c2)cc1,83.5%
10,CCC(C)[C@H](NC(=O)NC(=O)NC(=O)CI)C(=O)OC (stereo not given in full),102%
11,N#Cc1c(N2CCOCC2)nc(=S)[nH]c1-c1ccco1,48.8%
12,COc1ccc2c(c1)C(C)Cc1c(Cl)nc(C)nc1N2C (stereo not given),34.4%
13,Cn1cc(-c2noc(-c3cn(C)c4ncc(F)cc34)n2)c2cc(Br)ccc21,58.4%
14,CCOC(=O)COc1ccc2c(c1)O/C(=C\c1ccc(O)cc1)C2=O,104%
15,COC(=O)[C@]1(C)CC[C@]2(C)CC[C@]3(C)C(=CC(=O)[C@@H]4[C@@]5(C)CCC(=O)NC(C)(C)[C@@H]5CC[C@]43C)[C@@H]2C1,-45.1% [100 µM] (active)
16,CC(C)CSc1ncnc2nc[nH]c12,95.3%
17,COC(=O)c1cc2c(=O)[nH]cc3c2c(n1)CCC3,101%
18,C[C@@H](NC(=O)[C@@H](CC(=O)N1CCC(N2CCCCC2)CC1)N1C(=O)[C@@H](N2C(=O)OC[C@@H]2c2ccccc2)[C@H]1/C=C/c1cccc(Cl)c1)c1ccccc1,66.5%
19,COc1ccc(C2CC(c3cc(OC)c(OC)c(OC)c3)=NN2C(C)=O)cc1OCC(=O)Nc1nc2ccc(C(F)(F)F)cc2s1 (stereo not given),83.4%
20,NS(=O)(=O)c1ccc(CCN2C(=O)/C(=C\c3ccccc3)C=C2c2ccc(Cl)cc2)cc1,88.5%

# From PubChem BioAssay (NCI)
